# In PubChem BioAssay (NCATS):
# Records with an inconclusive call do not appear. Where a call stands in place of a potency, no number is given. Calls of active or inactive are those of the source. The call rests on the fitted dose curve; in most records, active means well fitted inhibition curve with a large enough effect; inconclusive means small, poorly fitted or top-dose-only effect; inactive means no such curve, though single readings can be large or run the other way.
# Biological target: Retinal dehydrogenase 2 (Homo sapiens) (UniProt O94788)
# Assay: qHTS for Inhibitors of the Aldehyde Dehydrogenase Family (ALDH1A2) Confirmation screens (AID 2061314); further: nearly all actives have a fitted effect of over 65% in size
# Conditions: ALDH1A2 enzyme inhibition qHTS confirmation; series mostly up to 45.9 µM
# Potency means the concentration at half of the fitted maximal effect.
row,SMILES,Potency
1,Cc1cccc(-c2nc3c(cnn3-c3ccccc3)c(=O)n2-c2ccc(Cl)cc2)c1,inactive
2,COc1ccc(NC(=O)c2cc(S(=O)(=O)N3CCOCC3)ccc2OC)cc1,inactive
3,O=C(COc1ccccc1-c1nc(-c2ccccc2)no1)Nc1cccc([N+](=O)[O-])c1,inactive
4,CC(C)OCCCNC(=O)CN1C(=O)COc2ccc(S(=O)(=O)N3CCOCC3)cc21,inactive
5,COc1cc(OC)cc(C(=O)NCCc2csc3nc(-c4ccccc4F)nn23)c1,inactive
6,CCN(CC)S(=O)(=O)c1ccc2c(c1)N(CC(=O)N1CCN(c3cccc(C(F)(F)F)c3)CC1)C(=O)CO2,inactive
7,O=c1c2nc(OCc3ccc(F)cc3)ccc2ncn1C1CC1,inactive
8,Cc1nn2c(=O)cc(COC(=O)c3ccc(F)cc3)nc2s1,inactive
9,CCc1nn(-c2ccccc2)c(Oc2cccc(C)c2)c1CCC(=O)N1CCOCC1,inactive
10,COc1cc(C(=O)NCC(c2ccco2)S(=O)(=O)c2ccccc2)cc(OC)c1OC (stereo not given),inactive
11,COc1ccccc1-c1[nH]nc2ncc(C(=O)NCCc3ccccn3)nc12,39.8 µM (active)
12,Cc1ccc(S(=O)(=O)N2CCCC(Cn3cnc4cccnc43)C2)cc1C (stereo not given),inactive
13,O=C(O)C1(Oc2ccc(Cl)cc2)CCN(c2cnccn2)CC1,inactive
14,CCOc1ccc(C(=O)Nc2ccc(NC(=O)c3ccccc3)cc2)cc1Br,inactive
15,COc1ccc(S(=O)(=O)N2CCC(N(C(=O)C3CC3)C3CCOCC3)CC2)cc1,inactive
16,CCOc1ccccc1NC(=O)c1cnc(N2CCOCC2)c2ccccc12,inactive
17,COc1ccc(OC)c(NC(=O)CSc2nnc3ccc4ccccc4n23)c1,inactive
18,COc1ccc(C(CNC(=O)c2cccc([N+](=O)[O-])c2)N2CCOCC2)cc1 (stereo not given),inactive
19,COc1cccc(-c2cccc(C(=O)N3CCN([S+](=O)([O-])c4ccccc4)CC3)c2)c1,inactive
20,O=S(=O)(NCCn1cc(-c2cncnc2)nn1)c1ccc(Cl)cc1,inactive

row,SMILES,Potency
1,CCCc1cnc2c(c1SCC(=O)N(C)c1ccccc1)c(=O)n(C)c(=O)n2C,inactive
2,Cc1cccc(C(=O)N2CCCC(N3CCN(c4cccc(C(F)(F)F)c4)CC3)C2)c1 (stereo not given),inactive
3,COc1ccc(NC(=O)c2ccco2)cc1NC(=O)c1ccccc1[N+](=O)[O-],inactive
4,CCn1cc(C(=O)N(C)c2cc(C)ccc2C)c2cc(OC)c(OC)cc2c1=O,inactive
5,CCc1nn2c(=O)c(S(=O)(=O)Nc3ccc(C(C)C)cc3)c(C)nc2s1,inactive
6,CCOc1ccccc1NC(=O)CN(C)S(=O)(=O)c1ccc(C(=O)N2CCOCC2)s1,inactive
7,O=C(CC1N=C2c3ccccc3N=C(SCc3cccc(F)c3)N2C1=O)NCc1cccs1 (stereo not given),inactive
8,CN(CC1(CO)CC1)c1nccc(CCC(F)(F)F)n1,inactive
9,COc1ccc(S(=O)(=O)N2CCOC[C@H](Oc3ccc(C(F)(F)F)cc3)C2)cc1,inactive
10,CNC(=O)c1cc(C)nc2onc(C3CCCN3C(=O)c3ccccc3)c12 (stereo not given),inactive
11,COc1cccc(-n2c(SCc3ccccc3C)nc3c([nH]c4ccccc43)c2=O)c1,inactive
12,CCN(CC)CCNC(=O)CN1C(=O)COc2ccc(S(=O)(=O)N3CCOCC3)cc21,inactive
13,Nc1c(-c2ccncc2)cc[nH]c1=O,0.634 µM (active)
14,Cc1cc(C)n2nc(CNS(=O)(=O)c3ccc(Cl)cc3)nc2n1,inactive
15,O=C(NCC(=O)N1CCOCC1)c1cccc(-c2ccc(C(F)(F)F)cc2)c1,inactive
16,COc1ccccc1CC(=O)NCc1cccnc1-n1cnc2ccccc21,inactive
17,Cn1c(=O)n([C@H]2CCCN(C(=O)c3cccnc3)C2)c2ncccc21,inactive
18,COc1cccc(-c2nn(-c3ccccc3)c(OC(C)=O)c2-c2ccc(NC(=O)C3CCCC3)cc2)c1,inactive
19,Cc1cccn2c(=O)c3cc(C#N)c(=O)n(-c4nnc(SCc5ccc(Cl)cc5)s4)c3nc12,inactive
20,CCC(=O)N(C1CCOCC1)C1CCN(S(=O)(=O)c2ccc(C(F)(F)F)cc2)CC1,inactive
